Screening data (PubChem)
KDM5B inhibitor – Primary screen for KDM5B Histone Demethylases FDH-coupled qHTS; KDM5B demethylase, FDH-coupled NADH fluorescence (FDH is formaldehyde dehydrogenase); Lysine-specific demethylase 5B (Homo sapiens), Q9UGL1; Potency, µM (doses to about 57.7 µM), hits mostly inhibitors; AID 1347165, 2019; 220,000 compounds, 2.6% hits; active = well fitted inhibition curve with a large enough effect; inconclusive = small, poorly fitted or top-dose-only effect; inactive = no such curve, though single readings can be large or run the other way; also: potency is read from the fitted curve at half-maximal effect; 0% is about no effect; nearly all actives have a fitted effect of over 70% in size
Target sequence (Q9UGL1 whole entry, looked up): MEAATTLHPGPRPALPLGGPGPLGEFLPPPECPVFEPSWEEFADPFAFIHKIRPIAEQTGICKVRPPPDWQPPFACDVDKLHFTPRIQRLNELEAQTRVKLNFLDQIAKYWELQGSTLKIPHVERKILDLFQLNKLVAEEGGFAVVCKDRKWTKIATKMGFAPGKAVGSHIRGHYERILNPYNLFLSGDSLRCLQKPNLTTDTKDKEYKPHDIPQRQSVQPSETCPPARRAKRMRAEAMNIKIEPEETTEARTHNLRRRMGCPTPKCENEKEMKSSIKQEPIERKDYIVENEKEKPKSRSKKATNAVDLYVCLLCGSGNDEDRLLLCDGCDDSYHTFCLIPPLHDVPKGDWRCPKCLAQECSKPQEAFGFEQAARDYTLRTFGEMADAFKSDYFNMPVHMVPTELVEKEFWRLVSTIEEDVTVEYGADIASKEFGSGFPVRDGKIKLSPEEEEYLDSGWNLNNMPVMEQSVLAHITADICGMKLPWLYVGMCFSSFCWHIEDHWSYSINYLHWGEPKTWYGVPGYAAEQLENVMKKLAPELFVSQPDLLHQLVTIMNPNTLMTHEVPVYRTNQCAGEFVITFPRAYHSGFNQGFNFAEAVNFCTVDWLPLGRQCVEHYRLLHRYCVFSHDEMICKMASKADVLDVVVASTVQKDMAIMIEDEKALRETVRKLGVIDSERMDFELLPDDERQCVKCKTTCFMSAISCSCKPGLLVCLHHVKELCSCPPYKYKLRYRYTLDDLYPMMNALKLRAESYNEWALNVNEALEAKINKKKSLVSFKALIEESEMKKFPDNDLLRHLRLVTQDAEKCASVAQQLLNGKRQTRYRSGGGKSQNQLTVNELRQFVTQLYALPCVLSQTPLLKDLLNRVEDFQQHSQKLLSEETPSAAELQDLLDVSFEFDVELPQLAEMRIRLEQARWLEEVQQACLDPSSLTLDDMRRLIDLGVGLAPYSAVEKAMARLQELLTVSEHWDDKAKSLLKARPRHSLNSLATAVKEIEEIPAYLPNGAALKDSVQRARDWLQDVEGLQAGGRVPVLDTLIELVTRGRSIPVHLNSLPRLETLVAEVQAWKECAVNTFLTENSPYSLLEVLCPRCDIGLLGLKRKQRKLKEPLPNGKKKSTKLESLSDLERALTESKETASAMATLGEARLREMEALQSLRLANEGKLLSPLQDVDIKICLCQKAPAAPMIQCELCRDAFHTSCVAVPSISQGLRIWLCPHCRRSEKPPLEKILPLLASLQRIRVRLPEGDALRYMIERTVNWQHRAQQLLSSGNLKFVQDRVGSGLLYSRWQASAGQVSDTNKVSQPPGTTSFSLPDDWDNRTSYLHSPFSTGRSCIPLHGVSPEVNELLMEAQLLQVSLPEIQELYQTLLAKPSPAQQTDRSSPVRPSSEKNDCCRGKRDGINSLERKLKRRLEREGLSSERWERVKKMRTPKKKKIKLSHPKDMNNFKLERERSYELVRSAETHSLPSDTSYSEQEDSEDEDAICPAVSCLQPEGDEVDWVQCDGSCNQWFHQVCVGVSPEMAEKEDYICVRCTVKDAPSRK
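Compound dilutions met 200 nM (final) KDM5BΔAP for 10 min at room temperature before substrate addition. The substrate mix held 12.5 µM H3K4me3 with cofactors 25 µM α-ketoglutarate and 50 µM Fe²⁺. NADH signal gain over 30 min defined activity.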
IP6K1 inhibitor – Primary qHTS assay for small molecule inhibitors of Inositol hexaphosphate kinase 1 (IP6K1); IP6K1 kinase, ADP-Glo luminescence, 2 h; stronger effect = lower value; activity change, % (series mostly up to about 58 µM); 140,000 compounds, 0.81% hits; in the data active = activity change below about -25%; also: % is scaled to controls: 0 for no effect and ±100 for the full control effect
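ADP-Glo luminescence measures ADP made by human IP6K1 during a 2 h RT reaction with ATP/IP6 (mix at 1.3 mM/130 uM); top library doses 57.5 and 19.1 uM final.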
Starred values were filed as active, the others as inactive; i = inactive; ? = inconclusive; . = no result shown; [ ] = remark or other dose. The list is not random: actives were taken first. Their share in the collection is about 2.8%.

SMILES	KDM5B inhibitor	IP6K1 inhibitor
O=C(Cc1ccc(F)cc1)NC1CCN(c2nc3ncccc3o2)CC1	28µM*	-6
CC(=O)NC1CCN(c2nc3ncccc3o2)CC1	28µM*	6
O=C1N(Cc2ccccn2)C[C@H]2CN(Cc3ccc(C(F)(F)F)cc3)CCN12	i	-14
COc1ccc(CNC(=O)Cc2c(C)c3c(OC)cc(C)cc3oc2=O)cc1OC	i	.
c1cncc(CN2CCc3c(sc4ncnc(N5CCOCC5)c34)C2)c1	?	-4
Cc1ccccc1OCC(=O)N1CCc2nc3cc[nH]n3c(=O)c2C1	?	8
O=C(c1cccs1)N1CCc2[nH]nc(-c3cccc(F)c3)c2C1	i	-1
CC(CCc1ccccc1)NC(=O)c1ccc2nccn2c1 (stereo unspecified)	35µM*	-4
COc1ccc(-c2ccc3ncc(Nc4ccc5c(c4)OCO5)n3n2)cn1	i	-20
Cc1nnc(-c2cc(-c3ccc(N4CCOCC4)cc3)ccn2)n1C1CCCCC1	32µM*	-10
Cn1c(C(=O)NC2CCN(Cc3ccccc3)CC2)cc2c1CCN(Cc1ccccc1)C2	20µM*	-8
O=C(Nc1ccc(F)cc1)c1ccc2c(c1)OCCN(C1CCC1)C2	32µM*	-4
Cc1ccc(C2=NN(C(=O)CNc3ccc(C(=O)N(C)C)cc3)C(c3ccco3)C2)o1 (stereo unspecified)	i	.
O=C(Nc1ccc(Cl)cc1F)N1CCc2nc3cc[nH]n3c(=O)c2C1	32µM*	0
CCc1nc(SCC(=O)Nc2ccc(C(=O)OC)cc2)[nH]c1C	i	.
CN(C)C[C@@H]1CN(c2ccncn2)C[C@H]1NC(=O)c1ccsc1	i	6
COCCn1cc2c3c(cccc31)CN(C(=O)c1ccc(C)c(C)c1)CC2	?	25
COc1ccc(Cn2c(=O)c(C(=O)Nc3ccccc3Cl)nc3cccnc32)cc1	.	-1
COc1ccc(-c2noc(CN(C(=O)c3cccs3)C3CCCCC3)n2)cc1	i	.
O=C1CC2(CCN(Cc3ccccc3)CC2)Oc2ccccc21	35µM*	8
Cc1cc2oc(=O)cc(CN(C)CCOc3ccccc3F)c2cc1C	i	.
CC(=O)N1C[C@@H]2CCCN3CCC[C@@H]([C@H]23)[C@H]1CCCC(=O)NCCCN1CCCCC1	25µM*	10
CC(C)CNC(=O)c1cc(C2CC2)nc2onc(C3CCCNC3)c12 (stereo unspecified)	i	-5
Cn1ncc2c(C(=O)N3CCN(Cc4ccccc4)CC3)cc(-c3ccccc3F)nc21	.	2
NC1CCc2nn(CC(=O)N3CCN(c4ncccn4)CC3)c(=O)n2CC1 (stereo unspecified)	?	-13
SMILES	KDM5B inhibitor	IP6K1 inhibitor
O=C(NCCc1ccccc1)c1ccc2nc(-c3ccccn3)oc2c1	.	0
CC(=O)N1CCCN(c2nc3ncccc3o2)CC1	?	-8
Cc1cc(C2CCC2)nc(N2C[C@@H](C)[C@@](C)(O)C2)n1	28µM*	3
Cn1ccc2c(C(=O)NCCC(N)=O)nc(-c3ccccc3)cc21	32µM*	-10
CC(C)CC(=O)N1CCC(NC(=O)Cc2c[nH]c3ccccc23)CC1	i	.
CCCC(O)CN1CCC(=O)N(Cc2ccccc2)Cc2sccc21 (stereo unspecified)	.	15
CN1CCN(C(=O)C2CCCN(Cc3cccc(-c4ccsc4)c3)C2)CC1 (stereo unspecified)	.	-8
COc1ccc(CNCc2cccs2)c(OC)c1	i	.
Cc1cccc(OC[C@H]2C[C@@H](NC(=O)c3ccc(C#N)cc3)[C@H](O)[C@@H]2O)n1	i	-12
O=C(NCCc1ccccc1F)C1CCN(c2nccc(Nc3ccccc3F)n2)CC1	.	2
CCOc1ccc(-c2nnc(SCc3nc4ccccc4o3)o2)cc1	i	.
COc1ccccc1-c1ccc(C(=O)N2CCC(C(=O)NCc3cccc(Cl)c3)CC2)cc1	.	1
CC(=O)Nc1cc(-c2cn(C)c(=O)n3cc(CN4CC[S+](=O)([O-])CC4)nc23)ccn1	35µM*	-13
CN1C[C@@H]2CC[C@H](CC1=O)N2C(=O)c1cnn2cc(CCO)cnc12	32µM*	-2
CCC(C)NC(=O)Cc1csc2nc(C)c(-c3cc(C)n(-c4cc(Cl)ccc4C)n3)c(=O)n12 (stereo unspecified)	?	-3
Cc1nc(-c2ccc(CNC(=O)c3ccc4nc[nH]c4c3)cc2)cs1	i	.
CC(C)NC(=O)c1cc(-c2ccc(F)cc2)nc2c1cnn2C	.	-4
Cc1n[nH]c(C)c1Cc1ccc(C(=O)NCC2Cn3cccc3CN2C)o1 (stereo unspecified)	?	-4
CN1CCC(N2CC[C@H](c3nc4ccccc4[nH]3)C2)CC1	i	0
CC(C)CN(CCNC(=O)c1cn(C)c2ccc(S(=O)(=O)N3CCOCC3)cc2c1=O)CC(C)C	i[11.5 µM]	11
COc1ccc(-c2nc3c(c(SC(C)C(=O)Nc4ccccc4OC)n2)COC(C)(C)C3)cc1 (stereo unspecified)	i	.
COc1ncccc1Nc1cnc2ccc(N(C)Cc3ccc(F)cc3)nn12	32µM*	-12
O=C(NCc1cccc(Cl)c1)C1CCN(c2nc3ncccc3o2)CC1	.	8
Cn1cc(-c2cnc3[nH]cc(CC(=O)NCc4cccc(F)c4)c3c2)cn1	32µM*	-16
Cc1nn(CC(=O)Nc2ccc3c(c2)nc(Cn2ccc4ccccc42)n3C)c(=O)c2ccccc12	i	.
SMILES	KDM5B inhibitor	IP6K1 inhibitor
COc1ccc(-c2ccnc3nc(C4CCCO4)nn23)c(F)c1 (stereo unspecified)	25µM*	0
CCc1cccc(C)c1NC(=O)CN1CCN(Cc2ccccc2Cl)S1(=O)=O	i	25
Cc1cc(Cl)c2ccc(C)c(C)c2n1	i	.
CNC(=O)c1ccn2nccc2c1	i	-7
CCc1noc(-c2ccn3c(CNC(=O)c4cc(C)ccc4C)nnc3c2)n1	25µM*	-1
CC(C)c1cc(C(=O)NC2CCN(c3ncccc3C#N)CC2)n(C)n1	22µM*	-5
CN(C)C(=O)c1ccc2cncn2c1	32µM*	-3
COC(=O)CNC(=O)c1nc(-c2ccccc2)c2ccccn12	i	16
O=C(Nc1ccc(Cl)c(S(=O)(=O)N2CCCC2)c1)c1n[nH]c(=O)c2ccccc12	i	.
CN(C)CC(=O)N1CCC2(C1)CN(C)c1ccc(C(=O)Nc3ccccc3)cc12 (stereo unspecified)	?	18
CCCNC(=O)CCNC(=O)NCc1nc2c(cnn2-c2ccccc2)c(=O)[nH]1	i	.
Cc1noc(-c2cccc(OC3CN(C(=O)c4cccn4C)C3)c2)n1	i	-3
CC1=C[C@@H](CNC(=O)COc2ccccc2)[C@H](C(C)C)C[C@H]1CC(=O)N1CCN(C)CC1	i	-6
Cc1ccc(CN2CC(C(=O)N3CCc4c(nc5cc(-c6ccccc6)[nH]n5c4=O)C3)CC2=O)cc1 (stereo unspecified)	22µM*	2
COc1ccccc1-c1ccnc(N[C@H]2CO[C@H]3[C@@H]2OC[C@@H]3NC(=O)c2ccc(C)cc2)n1	?	0
